Values joined by “and” are separate entries in the source; they are usually repeats but may differ in a detail not shown here. Equal entries are not always repeated. Records with an inconclusive call do not appear. Entries that show only a call come without a potency. A structure can be active in one record and inactive in another. Active and inactive are the calls of the source. Unless noted, calls follow the shape of the dose curve; as a rule, active = well fitted curve in the direction sought with a large enough effect in the repeat runs; inconclusive = weak or mixed curves; inactive = no such curve, though single readings can be large; an effect the other way counts as inactive or inconclusive.
Experiments:
[1] = A CellTox Green Cytotoxicity Assay to monitor cytotoxicity in HepG2 cells - 8 hour (AID 1224890); also: nearly all actives have a fitted effect of over 45% in size
Procedure, shortened: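 HepG2 cells were seeded together with the CellTox Green dye at 600 cells/well, left 5 h at 37 C/5% CO2, then given compounds in DMSO. Fluorescence from dye bound to dead-cell DNA was read repeatedly over 40 h of treatment at 37 C.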

[2] = qHTS assay to identify small molecule antagonists of the estrogen receptor alpha (ER-alpha) signaling pathway using the BG1 cell line in the presence of 0.1 nM 17-beta-estradiol - cell viability counter screen (AID 1259241); also: nearly all actives have a fitted effect of over 40% in size; also: potency is read from the fitted curve at half-maximal effect
Procedure, shortened: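 VM7Luc4E2, 4,000 cells/well, phenol red-free medium + 10% charcoal-stripped FBS; 24 hr plating; cpd + 0.1 nM E2 final, 22 hr 37C/5% CO2; CellTiter-Fluor 30 min, fluorescence.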

[3] = qHTS assay to identify small molecule antagonists of the androgen receptor (AR) signaling pathway using the MDA cell line in the presence of 0.5 nM R1881 - cell viability counter screen (AID 1259242); also: nearly all actives have a fitted effect of over 45% in size; also: potency is read from the fitted curve at half-maximal effect
Procedure, shortened: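 MDA-kb2 cells (human breast carcinoma, stably carrying MMTV-luciferase reporter) were exposed to compounds with 0.5 nM R1881 (final) for 16 hr at 37C, 0% CO2; viability then read as live-cell protease fluorescence (CellTiter-Fluor, 30 min) in the same wells.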

[4] = qHTS assay to identify small molecule phospholipidosis (PLD) inducers (AID 1259344; active = well fitted curve in the direction sought with a large enough effect; an effect the other way counts as inactive or inconclusive)
Procedure, shortened: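 Fluorescent phospholipid staining (LipidTOX Red) measured by automated microscopy in fixed HepG2 cells after 24 h treatment; nuclei counterstained with Hoechst 33342; amiodarone as reference inducer.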

[5] = qHTS assay to identify small molecule HDAC inhibitors - cell viability counter screen (AID 1259365); also: series mostly up to about 92 µM; nearly all actives have a fitted effect of over 50% in size
Procedure, shortened: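 Luminescence from CellTiter-Glo, developed 30min at room temperature, reports viability of wild-type HCT-116 cells treated 2hr with compounds at 37 C and 5% CO2 after overnight plating.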

[6] = qHTS assay to identify small molecule agonists of the sonic hedgehog signaling (Shh) pathway - cell viability counter screen (AID 1259366); also: nearly all actives have a fitted effect of over 50% in size; also: potency is read from the fitted curve at half-maximal effect
Procedure, shortened: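 Cytotoxicity counter screen run in the same wells as the Shh reporter assay. NIH/3T3 cells carrying a Gli1 response element–driven luciferase were treated with DMSO-dissolved compounds for 24hr, and live-cell protease activity was measured with CellTiter-Fluor.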

[7] = qHTS assay to identify small molecule antagonists of the sonic hedgehog signaling (Shh) pathway - cell viability counter screen (AID 1259367); also: nearly all actives have a fitted effect of over 55% in size; also: potency is read from the fitted curve at half-maximal effect
Procedure, shortened: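 Using CellTiter-Fluor, viability of Gli1-Luc reporter 3T3 cells is read by fluorescence in the wells used for the Shh luciferase assay. Treatment lasts 23 hr with conditioned medium, then reagent 1 hr at 37C.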

[8] = target: Estrogen receptor (Homo sapiens) (UniProt P03372); test: qHTS assay to identify small molecule antagonists of the estrogen receptor alpha (ER-alpha) signaling pathway using the BG1 cell line in the presence of 0.1 nM 17-beta-estradiol (AID 1259244); also: nearly all actives have a fitted effect of over 50% in size; also: potency is read from the fitted curve at half-maximal effect
Procedure, shortened: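 VM7Luc4E2 cells (endogenous full-length ER-alpha, stable 4xERE-luciferase) were grown 5 days in phenol red-free medium with charcoal-stripped FBS, then exposed 22 h at 37C to compounds plus 0.1 nM (final) 17beta-estradiol; ONE-Glo luminescence read-out.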

[9] = qHTS assay to identify small molecule HDAC inhibitors (AID 1259364); also: nearly all actives have a fitted effect of over 45% in size; also: potency is read from the fitted curve at half-maximal effect
Procedure, shortened: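 Wild-type HCT-116 cells were plated overnight, exposed to compounds for 2 h at 37 °C, then given HDAC-Glo class I/II luminogenic reagent for 30 min at room temperature before luminescence was read.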

Sequence of Estrogen receptor (Homo sapiens) (P03372 whole entry, looked up): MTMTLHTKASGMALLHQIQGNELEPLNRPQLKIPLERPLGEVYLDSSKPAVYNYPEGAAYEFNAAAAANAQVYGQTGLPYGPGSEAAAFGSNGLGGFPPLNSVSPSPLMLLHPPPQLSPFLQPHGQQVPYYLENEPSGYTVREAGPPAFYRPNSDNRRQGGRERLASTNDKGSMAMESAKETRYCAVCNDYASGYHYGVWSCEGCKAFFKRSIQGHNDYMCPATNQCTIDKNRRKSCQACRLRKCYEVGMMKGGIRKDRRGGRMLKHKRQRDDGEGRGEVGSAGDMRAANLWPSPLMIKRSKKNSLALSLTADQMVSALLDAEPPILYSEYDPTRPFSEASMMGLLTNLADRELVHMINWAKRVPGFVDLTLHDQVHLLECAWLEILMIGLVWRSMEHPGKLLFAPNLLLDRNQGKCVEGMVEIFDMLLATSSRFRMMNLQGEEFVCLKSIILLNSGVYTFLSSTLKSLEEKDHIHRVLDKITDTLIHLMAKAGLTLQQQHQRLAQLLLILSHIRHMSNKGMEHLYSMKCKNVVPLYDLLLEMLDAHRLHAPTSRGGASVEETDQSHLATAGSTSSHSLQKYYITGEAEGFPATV

| Structure (SMILES) | Potency [1] | Potency [2] | Potency [3] | Potency [4] | outcome [5] | Potency [6] | Potency [7] | Potency [8] | Potency [9] | viability change, negative = cytotoxic [6] | viability change, negative = cytotoxic [7] | PLD induction [4] |
| --- | --- | --- | --- | --- | --- | --- | --- | --- | --- | --- | --- | --- |
| Cc1ncc[nH]1 | inactive | inactive | inactive | inactive | inactive | inactive | inactive | – | – | – | – | – |
| O=C(/C=C/C=C/c1ccc2c(c1)OCO2)N1CCCCC1 | inactive | inactive | inactive | – | inactive | inactive | inactive | inactive | – | – | – | – |
| CCCCC(CC)COCC1CO1 (centres undefined) | inactive | inactive | inactive | – | inactive | inactive | inactive | inactive | inactive | – | – | – |
| c1ccc2c(c1)Oc1ccccc1S2 | inactive | inactive | inactive | – | inactive | inactive | inactive | inactive | – | – | – | – |
| O=C(Nc1ccc([N+](=O)[O-])cc1Cl)c1cc(Cl)ccc1O | inactive | – | 2.17 µM (active) and 1.46 µM (active) | inactive | inactive | 68.6 µM (active) | 30.6 µM (active) | 2.43 µM (active) and 1.64 µM (active) | 969 nM (active) and 580 nM (active) | -20.9% [at 19 µM] (inactive) | -21.1% [at 19 µM] (inactive) | – |
| O=C1c2cccc(O)c2C(=O)c2c(O)cccc21 | inactive | inactive | – | inactive | inactive | inactive | inactive | – | – | – | – | – |
| CCCCCCCCCCCO | inactive | inactive | – | – | inactive | inactive | inactive | inactive | inactive | – | – | – |
| COc1ccccc1/C=C/C=O | inactive | inactive | – | – | inactive | inactive | inactive | inactive | inactive | – | – | – |
| C=C(C)C1CC=C(C)CC1 (centres undefined) | inactive | inactive | – | inactive | inactive | inactive | inactive | inactive | inactive | – | – | – |
| S=C(NC1CCCCC1)NC1CCCCC1 | inactive | inactive | – | – | inactive | inactive | inactive and 30.6 µM (active) | 53.4 µM (active) and 48.6 µM (active) | – | – | – | – |
| COC(=O)C1=C(C)NC(C)=C(C(=O)OCCN(C)Cc2ccccc2)C1c1cccc([N+](=O)[O-])c1 (centres undefined) | inactive | 54.2 µM (active) | – | – | inactive | 30.5 µM (active) and 11.9 µM (active) | 48.3 µM (active) and 2.37 µM (active) | 68.2 µM (active) | inactive | – | – | – |
| Nc1ccc(S(=O)(=O)Nc2cnc3ccccc3n2)cc1 | inactive | inactive | – | inactive | inactive | inactive | inactive | – | inactive | – | – | – |
| Cc1ccc(C(=O)c2cc(O)c(O)c([N+](=O)[O-])c2)cc1 | inactive | inactive | – | – | inactive | inactive | 54.5 µM (active) and inactive | – | inactive | – | – | 0.47% [at 7.66 µM] (inactive) |
